Measurements from PubChem BioAssay (NCATS).
“And” between values parts separate entries of the source, which are not always exact repeats. Equal entries are not always repeated. Records with an inconclusive call do not appear. The source made the active and inactive calls. Calls come from the whole dose curve; as a rule, active = well fitted inhibition curve with a large enough effect; inconclusive = small, poorly fitted or top-dose-only effect; inactive = flat fitted curve, though single readings scatter.

Experiments:
CRL-7250 = normal cell line; assay: Cytotoxic Profiling of Annotated Libraries Using Quantitative High-Throughput Screening (AID 1296008); conditions: Five cell lines viability, CellTiter-Glo ATP luminescence, 48-72 h; max response: hits give low values; for max response: % is set by controls: 0 for no effect and ±100 for the full control effect
Method in brief: (§1)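 Cytotoxicity was measured as CellTiter-Glo ATP luminescence, read after 10 min at room temperature. Compound treatment of the cells lasted 48 or 72 hr at 37 degrees Celsius in a qHTS format.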

HEK293 = assay: as above; conditions: Five cell lines viability, CellTiter-Glo ATP luminescence, 48-72 h; max response: hits give low values
Method in brief: as §1

HaCat [1] = assay: as above; conditions: Five cell lines viability, CellTiter-Glo ATP luminescence, 48-72 h; max response: hits give low values
Method in brief: as §1

KB-3-1 = assay: as above; conditions: Five cell lines viability, CellTiter-Glo ATP luminescence, 48-72 h; max response: hits give low values
Method in brief: as §1

NIH3T3 = assay: as above; conditions: Five cell lines viability, CellTiter-Glo ATP luminescence, 48-72 h; max response: hits give low values
Method in brief: as §1

HACAT [2] = assay: qHTS assay to identify novel small-molecules to repurpose for Merkel cell carcinoma treatment (AID 1296009); conditions: MCC and control cell lines, CellTiter-Glo viability, 72 h; at 44.8 µM (top of the series) unless noted
Method in brief: (§2)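 After compound transfer in DMSO, plates were kept 72 hr at 37 degree celsius. Luminescent ATP signal from CellTiter-Glo served as viability measure, normalized against DMSO and no-cell controls.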

HEK293T = assay: as above; conditions: MCC and control cell lines, CellTiter-Glo viability, 72 h; series mostly up to 44.8 µM
Method in brief: as §2
Note: nearly all actives have a fitted effect of over 60% in size.

CC1CCC2(C(=O)OC3OC(CO)C(O)C(O)C3O)CCC3(C)C(=CCC4C5(C)CC(O)C(O)C(C)(C(=O)O)C5CCC43C)C2C1(C)O (centres undefined)
inactive: max response (CRL-7250) 3.23% | outcome (HEK293) | outcome (HaCat [1]) | max response (KB-3-1) 1.03% | outcome (NIH3T3) | outcome (HACAT [2]) inactive [at 17.4 µM] | Potency (HEK293T)

C=C1CC[C@H]2[C@@](C)(CCC(O)[C@@]2(C)CO)[C@@H]1C/C=C(/C(=O)O)C(O)CO (some centres undefined)
inactive: outcome (CRL-7250) | outcome (HEK293) | outcome (HaCat [1]) | max response (KB-3-1) 7.71% | outcome (NIH3T3) | outcome (HACAT [2]) | Potency (HEK293T)

Cc1nn(C)c(COc2ccc(N3CCN(S(=O)(=O)N(C)C)CC3)cc2)c1-c1cccc2c(CCCOc3cccc4ccccc34)c(C(=O)O)n(CCN3CCOCC3)c12
inactive: max response (CRL-7250) -5.39% and -9.48% | outcome (HEK293) | outcome (HaCat [1]) | max response (KB-3-1) 3.5% | max response (NIH3T3) -0.0408% | outcome (HACAT [2]) | Potency (HEK293T)

O=C(NCC(=O)N1CC[C@H](NC2CCC(O)(c3ccc(-c4ncccn4)cn3)CC2)C1)c1cccc(C(F)(F)F)c1 (some centres undefined)
inactive: max response (CRL-7250) -2.44% | outcome (HEK293) | outcome (HaCat [1]) | outcome (KB-3-1) | max response (NIH3T3) 3.11% | outcome (HACAT [2]) | Potency (HEK293T)

CC(=O)Oc1cc2c(s1)CCN([C@H](C(=O)C1CC1)c1ccccc1F)C2
inactive: max response (CRL-7250) -0.62% | outcome (HEK293) | outcome (HaCat [1]) | outcome (KB-3-1) | max response (NIH3T3) 3.19% | outcome (HACAT [2]) | Potency (HEK293T)

O=C(/C=C/c1ccc(O)cc1)OCC1=C[C@@H](O)[C@@H]2C=CO[C@@H](O[C@@H]3O[C@H](CO)[C@@H](O)[C@H](O)[C@H]3O)[C@H]12
inactive: max response (CRL-7250) -2.56% | outcome (HEK293) | outcome (HaCat [1]) | outcome (KB-3-1) | outcome (NIH3T3) | outcome (HACAT [2]) inactive [at 17.4 µM] | Potency (HEK293T)

O=C(O)Cc1nn(Cc2nc3cc(C(F)(F)F)ccc3s2)c(=O)c2nccnc12
inactive: outcome (CRL-7250) | outcome (HEK293) | outcome (HaCat [1]) | max response (KB-3-1) 9.35% | max response (NIH3T3) 3.31% | outcome (HACAT [2]) | Potency (HEK293T)

COC1(CC(C)C)NC(=O)C(O)(Cc2ccccc2)NC1=O (centres undefined)
inactive: max response (CRL-7250) 2.47% | outcome (HEK293) | outcome (HaCat [1]) | max response (KB-3-1) -4.71% | outcome (NIH3T3) | outcome (HACAT [2]) | Potency (HEK293T)

COc1cc(C(O)C(CO)Oc2ccc(CCCO[C@@H]3O[C@@H](C)[C@H](O)[C@@H](O)[C@H]3O)cc2OC)ccc1O (some centres undefined)
inactive: outcome (CRL-7250) | outcome (HEK293) | outcome (HaCat [1]) | outcome (KB-3-1) | max response (NIH3T3) -2.23% | outcome (HACAT [2]) inactive [at 17.4 µM] | Potency (HEK293T)

CC(C)=CC/C=C(/C)[C@H]1CC[C@]2(C)[C@@H]1[C@H](O)CC1[C@@]3(C)CC[C@H](O)C(C)(C)[C@@H]3[C@@H](O[C@@H]3O[C@H](CO)[C@@H](O)[C@H](O)[C@H]3O[C@@H]3O[C@@H](C)[C@H](O)[C@@H](O)[C@H]3O)C[C@]12C (some centres undefined)
inactive: max response (CRL-7250) -7.49% | outcome (HEK293) | outcome (HaCat [1]) | max response (KB-3-1) 7.96% | outcome (NIH3T3) | outcome (HACAT [2]) inactive [at 17.4 µM] | Potency (HEK293T)

C[C@@H]1O[C@@H](O[C@H]2[C@H](O[C@H]3[C@H](O[C@H]4CC[C@@]5(C)C(CC[C@]6(C)C5CC=C5[C@@H]7CC(C)(C(=O)O)C[C@@H](O)[C@]7(C)CC[C@]56C)[C@@]4(C)CO)O[C@H](C(=O)O)[C@@H](O)[C@@H]3O)O[C@H](CO)[C@H](O)[C@@H]2O)[C@H](O)[C@H](O)[C@H]1O (some centres undefined)
inactive: max response (CRL-7250) -5.52% | outcome (HEK293) | outcome (HaCat [1]) | outcome (KB-3-1) | max response (NIH3T3) -3.63% | outcome (HACAT [2]) inactive [at 9.27 µM] | outcome (HEK293T) inactive [at 9.27 µM]

C=CC(C)(O)CC/C=C(\C)C(=O)OC1CC2(C(=O)O)CCC3(C)C(=CCC4C5(C)CCC(OC6OC(COC7OCC(O)C(O)C7O)C(O)C(OC7OCC(O)C(O)C7O)C6OC6OC(CO)C(O)C(O)C6OC6OCC(O)C(O)C6O)C(C)(C)C5CCC43C)C2CC1(C)C (centres undefined)
inactive: max response (CRL-7250) 0.69% | outcome (HEK293) | outcome (HaCat [1]) | outcome (KB-3-1) | max response (NIH3T3) 1.8% | outcome (HACAT [2]) inactive [at 9.27 µM] | outcome (HEK293T) inactive [at 9.27 µM]

O=C1C[C@@H](c2ccc(O)cc2)Oc2cc(O)ccc21
inactive: max response (CRL-7250) -9.15% | outcome (HEK293) | outcome (HaCat [1]) | max response (KB-3-1) 3.42% | max response (NIH3T3) 1.22% | outcome (HACAT [2]) | Potency (HEK293T)

C=C1C(OC(C)=O)C(=O)C2C(C)(C)C(OC(C)=O)CCC2(C)C1CC(OC(C)=O)/C(C)=C/COC(C)=O (centres undefined)
inactive: max response (CRL-7250) 0.124% | outcome (HEK293) | outcome (HaCat [1]) | max response (KB-3-1) -4.48% | outcome (NIH3T3) | outcome (HACAT [2]) inactive [at 17.4 µM] | Potency (HEK293T)

C[C@@H]1O[C@@H](O[C@@H]2[C@@H](O)[C@H](O[C@@H]3[C@@H](O)[C@@H](O)[C@H](O[C@H]4[C@H](OC(=O)[C@]56CCC(C)(C)C[C@H]5C5=CCC7[C@@]8(C)C[C@H](O)[C@H](O[C@@H]9O[C@H](C(=O)O)[C@@H](O)[C@H](O)[C@H]9O)[C@@](C)(CO)C8[C@H](O)C[C@@]7(C)[C@]5(C)CC6)OC[C@H](O)[C@@H]4O)O[C@H]3C)OC[C@H]2O)[C@H](O)[C@H](O)[C@H]1O (some centres undefined)
inactive: max response (CRL-7250) -17.9% | outcome (HEK293) | outcome (HaCat [1]) | max response (KB-3-1) 2.1% | outcome (NIH3T3) | outcome (HACAT [2]) inactive [at 9.27 µM] | outcome (HEK293T) inactive [at 9.27 µM]

C=C[C@H]1[C@H](O[C@@H]2O[C@H](CO)[C@@H](O)[C@H](O)[C@H]2O)OC=C2C(=O)OCC[C@]21O
inactive: max response (CRL-7250) 0.194% | outcome (HEK293) | outcome (HaCat [1]) | max response (KB-3-1) 0.223% | outcome (NIH3T3) | outcome (HACAT [2]) | Potency (HEK293T)

CNC(=O)COC(=O)NCCC1CCN(c2cccc(C)n2)CC1
inactive: max response (CRL-7250) -5.78% | outcome (HEK293) | outcome (HaCat [1]) | max response (KB-3-1) 9.28% | max response (NIH3T3) -5.35% | outcome (HACAT [2]) | Potency (HEK293T)
